Test results: PubChem BioAssay (NCATS)
Results filed as inconclusive are left out. A call without a number means that no potency is given here. The source made the active and inactive calls. Calls follow the shape of the dose curve; as a rule, active = well fitted cell-killing curve with a large enough effect; inconclusive = small, poorly fitted or top-dose-only effect; inactive = flat fitted curve, though single readings scatter.

Legend:
[1] = MultiTox-Fluor Cytotoxicity Assay - LYMP1-003 - Live Cells (AID 962);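 also: cells exposed to compound for 16 hours at 37 °C; cytotoxic hits lower the live-cell protease signal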
In short: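 Cells plated at 2500 per well and incubated 5 hr; compounds added and incubated 16 hr at 37 C; MultiTox-Fluor reagent added for 60 min at room temperature; fluorescence of liberated AFC measured at 405/510 nm.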

[2] = Cell Viability - LYMP1-003 - Assay at 40 hr (AID 964); also: nearly all actives have a fitted effect of over 60% in size; also: potency is read from the fitted curve at half-maximal effect
In short: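 This qHTS cytotoxicity screen treats human lymphoblastoid cells (LYMP1-003) with compounds for 40 hr and quantifies cellular ATP via luciferase luminescence.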

[3] = Cell Viability - LYMP2-009 (AID 968);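 also: cells exposed to compound for 24 h at 37 °C; nearly all actives have a fitted effect of over 55% in size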; also: potency is read from the fitted curve at half-maximal effect
[4] = Cell Viability - LYMP2-011 (AID 969); also: nearly all actives have a fitted effect of over 60% in size; also: potency is read from the fitted curve at half-maximal effect
In short: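 Acute toxicity is scored as a concentration-dependent drop in intracellular ATP of a human lymphoblastoid line after 24 hr treatment. Values are AC50s modeled with the Hill equation.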

[5] = Cell Viability - LYMP2-013 (AID 970);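 also: cells exposed to compound for 24 h at 37 °C; nearly all actives have a fitted effect of over 55% in size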; also: potency is read from the fitted curve at half-maximal effect
In short: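 Acute toxicity was measured in human lymphoblastoid cells (2500/well) exposed to compound titrations for 24 hr, with ATP luminescence (CellTiter-Glo) as read-out and AC50 fitted by Hill equation.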

[6] = Cell Viability - LYMP2-017 (AID 972);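 also: cells exposed to compound for 24 hours at 37 °C; nearly all actives have a fitted effect of over 55% in size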; also: potency is read from the fitted curve at half-maximal effect
In short: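 Steps: plate 2500 lymphoblastoid cells per well; incubate 5 hr at 37 C; add compound across a concentration series and incubate 24 hr at 37 C; add CellTiter-Glo and read luminescence after 30 min at room temperature; fit Hill curves for AC50.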

[7] = Cell Viability - LYMP2-019 (AID 973);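 also: cells exposed to compound for 24 h at 37 °C; nearly all actives have a fitted effect of over 55% in size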; also: potency is read from the fitted curve at half-maximal effect
In short: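 Cells plated at 2500/well and allowed 5 hr at 37 C before compound addition. After 24 hr incubation, CellTiter-Glo reagent was added, plates sat 30 min at room temperature, and luminescence was recorded.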

[8] = Cell Viability - LYMP2-021 (AID 974); also: potency is read from the fitted curve at half-maximal effect
In short: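 Concentration-response cytotoxicity in a human lymphoblastoid line: 24 hr treatment at 37 C in complete culture medium, tetraoctylammonium bromide as positive control, luminescent ATP quantitation as viability measure.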

[9] = Cell Viability - LYMP2-025 (AID 976);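 also: cells exposed to compound for 24 h at 37 °C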; also: potency is read from the fitted curve at half-maximal effect
In short: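 In qHTS format, LYMP2-025 lymphoblastoid cells in complete culture medium received compound for 24 hr; ATP-based CellTiter-Glo signal gave viability, with AC50 derived by Hill equation.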

[10] = Cell Viability - LYMP2-007 (AID 979);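 also: cells exposed to compound for 24 h before reading; nearly all actives have a fitted effect of over 60% in size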; also: potency is read from the fitted curve at half-maximal effect
In short: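 Acute toxicity is scored as a concentration-dependent fall in intracellular ATP in human lymphoblastoid cells treated 24 hr at 37 C, measured by luciferase luminescence; Hill-equation modelling yields AC50.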

[11] = Cell Viability - LYMP2-008 (AID 980); also: nearly all actives have a fitted effect of over 60% in size; also: potency is read from the fitted curve at half-maximal effect
In short: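 Acute cytotoxicity is scored as concentration-dependent loss of cellular ATP in a human lymphoblastoid line after 24 hr treatment at 37 C. ATP is quantified by luciferase luminescence.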

[12] = Cell Viability - LYMP2-010 (AID 981); also: potency is read from the fitted curve at half-maximal effect
In short: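 Acute toxicity is scored as a concentration-dependent loss of cellular ATP in human lymphoblastoid cells after 24 hr compound exposure in complete medium. Tetraoctylammonium bromide is the positive control.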

[13] = Cell Viability - LYMP2-014 (AID 983);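 also: cells exposed to compound for 24 h at 37 °C; nearly all actives have a fitted effect of over 50% in size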; also: potency is read from the fitted curve at half-maximal effect
In short: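 Decrease in intracellular ATP after 24 hr treatment at 37 C, measured by luciferase luminescence, indicated cytotoxicity. Concentration-response data were fitted with the standard Hill equation to give AC50.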

[14] = Cell Viability - LYMP2-018 (AID 985);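 also: compound exposure lasted 24 hr at 37 °C; nearly all actives have a fitted effect of over 50% in size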; also: potency is read from the fitted curve at half-maximal effect
In short: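 Acute cytotoxicity is scored as a concentration-dependent drop in intracellular ATP after 24 hr exposure of the lymphoblastoid line in complete culture medium, measured by luciferase luminescence. Potency is expressed as AC50 from Hill modelling.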

[15] = Cell Viability - LYMP2-020 (AID 986); also: potency is read from the fitted curve at half-maximal effect
In short: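 Acute cytotoxicity in a human lymphoblastoid line is scored as a concentration-dependent fall in cellular ATP after 24 hr at 37 C in complete medium. The positive control is tetraoctylammonium bromide, and potency is given as Hill-fit AC50.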

[16] = Cell Viability - LYMP2-022 (AID 987); also: nearly all actives have a fitted effect of over 55% in size; also: potency is read from the fitted curve at half-maximal effect
In short: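 Acute toxicity in a human lymphoblastoid line is scored as decreased intracellular ATP after 24 hr compound treatment at 37 C. ATP is measured by CellTiter-Glo luminescence; curves are fitted with the Hill equation to give AC50.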

[17] = Cell Viability - LYMP2-024 (AID 988); also: nearly all actives have a fitted effect of over 60% in size; also: potency is read from the fitted curve at half-maximal effect
In short: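 Acute toxicity is measured as concentration-dependent loss of intracellular ATP in a human lymphoblastoid line treated 24 hours at 37 C. Luciferase luminescence quantifies ATP; AC50 values come from standard Hill-equation modelling.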

[18] = Cell Viability - LYMP2-026 (AID 989);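 also: cells exposed to compound for 24 h at 37 °C; nearly all actives have a fitted effect of over 50% in size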; also: potency is read from the fitted curve at half-maximal effect
In short: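 Concentration-dependent loss of intracellular ATP in human lymphoblastoid cells after 24 hr at 37 C, quantified by luciferase luminescence. AC50 derived from standard Hill equation.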

[19] = Cell Viability - LYMP1-002 - Assay at 24 hr (AID 993); also: potency is read from the fitted curve at half-maximal effect
In short: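 qHTS, LYMP1-002 lymphoblastoid, 24 h cpd, 37 C, CellTiter-Glo ATP luminescence; AC50 via Hill eq.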

[20] = Cell Viability - LYMP1-002 - Assay at 40 hr (AID 994); also: nearly all actives have a fitted effect of over 60% in size; also: potency is read from the fitted curve at half-maximal effect
In short: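 Viability in the human lymphoblastoid line was measured as intracellular ATP via CellTiter-Glo after 40 hr compound exposure. Tetraoctylammonium bromide served as positive control.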

SMILES	Potency [1]	Potency [2]	Potency [3]	Potency [4]	Potency [5]	Potency [6]	Potency [7]	Potency [8]	Potency [9]	Potency [10]	Potency [11]	Potency [12]	Potency [13]	Potency [14]	Potency [15]	Potency [16]	Potency [17]	Potency [18]	Potency [19]	Potency [20]
ClCCCl	inactive	inactive	inactive	inactive	inactive	inactive	inactive	inactive	inactive	inactive	inactive	inactive	inactive	inactive	inactive	inactive	inactive	inactive	inactive	inactive
C/C=C\c1ccc(OC)cc1	inactive	inactive	inactive	inactive	inactive	inactive	inactive	inactive	inactive	inactive	inactive	inactive	inactive	inactive	inactive	inactive	inactive	inactive	inactive	inactive
Cc1ccccc1C	inactive	inactive	inactive	inactive	inactive	inactive	inactive	inactive	inactive	inactive	inactive	inactive	inactive	inactive	inactive	inactive	inactive	inactive	inactive	inactive
Cc1cccc([N+](=O)[O-])c1C	inactive	inactive	inactive	inactive	inactive	inactive	inactive	inactive	inactive	inactive	inactive	inactive	inactive	inactive	inactive	inactive	inactive	inactive	inactive	inactive
COC(=O)CCCCC(=O)OC	inactive	inactive	inactive	inactive	inactive	inactive	inactive	inactive	inactive	inactive	inactive	inactive	inactive	inactive	inactive	inactive	inactive	inactive	inactive	inactive
O=C(O)CC(C(=O)O)C(CC(=O)O)C(=O)O (stereo not given)	inactive	inactive	inactive	inactive	inactive	inactive	inactive	inactive	inactive	inactive	inactive	inactive	inactive	inactive	inactive	inactive	inactive	inactive	inactive	inactive
COCC(=O)O	inactive	inactive	inactive	inactive	inactive	inactive	inactive	inactive	inactive	inactive	inactive	inactive	inactive	inactive	inactive	inactive	inactive	inactive	inactive	inactive
C=Cc1ccccc1Cl	inactive	inactive	inactive	inactive	inactive	inactive	inactive	inactive	inactive	inactive	inactive	inactive	inactive	inactive	inactive	inactive	inactive	inactive	inactive	inactive
CN(C)C=O	inactive	inactive	inactive	inactive	inactive	inactive	inactive	inactive	inactive	inactive	inactive	inactive	inactive	inactive	inactive	inactive	inactive	inactive	inactive	inactive
Nc1ccc(Cl)cc1Cl	inactive	inactive	inactive	inactive	inactive	inactive	inactive	inactive	inactive	inactive	inactive	inactive	inactive	inactive	inactive	inactive	inactive	inactive	inactive	inactive
CCCCCCCCO	inactive	inactive	inactive	inactive	inactive	inactive	inactive	inactive	inactive	inactive	inactive	inactive	inactive	inactive	inactive	inactive	inactive	inactive	inactive	inactive
C=CCOC(=O)c1ccccc1C(=O)OCC=C	inactive	inactive	inactive	inactive	inactive	inactive	inactive	inactive	inactive	inactive	inactive	inactive	inactive	inactive	inactive	inactive	inactive	inactive	inactive	inactive
O=[N+]([O-])c1cccc(Cl)c1Cl	inactive	inactive	inactive	inactive	inactive	inactive	inactive	inactive	inactive	inactive	inactive	inactive	inactive	inactive	inactive	inactive	inactive	inactive	inactive	inactive
Cc1c(N=C=O)cccc1N=C=O	inactive	inactive	inactive	inactive	inactive	inactive	inactive	inactive	inactive	inactive	inactive	inactive	inactive	inactive	inactive	inactive	inactive	inactive	inactive	inactive
COC(=O)c1ccc(C=O)cc1	inactive	inactive	inactive	inactive	inactive	inactive	inactive	inactive	inactive	inactive	inactive	inactive	inactive	inactive	inactive	inactive	inactive	inactive	inactive	inactive
NC1=NC(S)C2N=CN=C2N1 (stereo not given)	inactive	1.58 µM (active)	15.8 µM (active)	20 µM (active)	20 µM (active)	12.6 µM (active)	10 µM (active)	15.8 µM (active)	3.16 µM (active)	15.8 µM (active)	3.16 µM (active)	12.6 µM (active)	15.8 µM (active)	7.94 µM (active)	10 µM (active)	12.6 µM (active)	12.6 µM (active)	12.6 µM (active)	10 µM (active)	2 µM (active)
CCCN(CCC)C(=O)SCC	inactive	inactive	inactive	inactive	inactive	inactive	inactive	inactive	inactive	inactive	inactive	inactive	inactive	inactive	inactive	inactive	inactive	inactive	inactive	inactive
Clc1cc(Cl)c(Cl)cc1Cl	inactive	inactive	inactive	inactive	inactive	inactive	inactive	inactive	inactive	inactive	inactive	inactive	inactive	inactive	inactive	inactive	inactive	inactive	inactive	inactive
CC(C)=CCCC(C)CCO (stereo not given)	inactive	inactive	inactive	inactive	inactive	inactive	inactive	inactive	inactive	inactive	inactive	inactive	inactive	inactive	inactive	inactive	inactive	inactive	inactive	inactive
